In PubChem BioAssay AID2517 (National Center for Advancing Translational Sciences (NCATS), 2010):
“And” between values parts separate entries of the source, which are not always exact repeats. Equal entries are not always repeated. The campaign covered roughly 350,000 compounds. About 1,200 (0.34%) were called active. About 3% were inconclusive and are not listed. The sample holds actives, similar compounds and a random draw of the others, so the mix is not that of the screen. Calls come from the whole dose curve; as a rule, active = well fitted inhibition curve with a large enough effect; inconclusive = small, poorly fitted or top-dose-only effect; inactive = no such curve, though single readings can be large or run the other way. Where a structure was tested more than once in an assay, its records may differ in their call. Positions of bridges follow the written chain, without caps; N, C: chain ends. Non-standard residues stand in square brackets, D forms with d. Residues, ends and D or L forms follow the SMILES beside them. *: point of attachment. X1 = CC[C@H](C)CCCCC(=O)*; Dab = NCC[C@H](N)C(=O)O

Each compound was assayed against DNA repair nuclease/redox regulator APEX1 (Homo sapiens) (UniProt P27695) (assay: qHTS Assay for Inhibitors of the Human Apurinic/apyrimidinic Endonuclease 1 (APE1)). Conditions: recombinant APE1, TAMRA/BHQ-2 abasic DNA cleavage fluorescence; activity change, negative = inhibition: at 65.8 µM (top of the series).
Procedure, shortened: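 Measures dequenching upon AP-site incision of a 5'-TAMRA/3'-BHQ-2 THF-containing duplex, 50 nM; human APE1 0.75 nM after 15 min room-temperature exposure to compound; kinetic three-point read at one-minute spacing.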
Note: nearly all actives have a fitted effect of over 55% in size.
Potency is the fitted concentration of half-maximal effect.
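Throughout, for activity change, negative = inhibition: plate controls were vehicle for no effect and reference inhibitor for full effect.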

Sequence of DNA repair nuclease/redox regulator APEX1 (Homo sapiens) (P27695 whole entry, looked up): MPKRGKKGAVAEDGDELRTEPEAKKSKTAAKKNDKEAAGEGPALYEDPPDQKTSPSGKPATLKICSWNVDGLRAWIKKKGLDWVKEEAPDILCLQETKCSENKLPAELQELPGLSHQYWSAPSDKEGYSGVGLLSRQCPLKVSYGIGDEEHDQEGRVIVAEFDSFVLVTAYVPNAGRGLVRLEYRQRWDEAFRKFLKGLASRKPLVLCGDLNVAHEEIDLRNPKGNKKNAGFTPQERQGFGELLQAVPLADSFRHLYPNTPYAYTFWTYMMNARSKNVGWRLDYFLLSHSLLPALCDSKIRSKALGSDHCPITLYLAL

Structure (SMILES) | activity change, negative = inhibition | Potency
CCOC(=O)C1=NOC(Cn2cc(C(C)=O)c(=O)[nH]c2=O)C1 (centres undefined) | 1.23% (inactive) | –
Cc1ccc(C(=O)NNc2ncnc3ccccc23)cc1 | 8.13% (inactive) | –
CC(C)(C)OC(=O)C[C@@H]1C/C=C\C[C@H](CC(=O)N[C@@H](CO)Cc2ccccc2)C(=O)N[C@H](Cc2ccccc2)COC1=O | -4.67% (inactive) | –
CC(=O)OCC1OC(C#Cc2ccccc2Cl)C=CC1OC(C)=O (centres undefined) | -9.65% [at 12.4 µM] (inactive) | –
O=C(NCCc1ccco1)c1nn(Cc2ccccc2)c(=O)c2ccccc12 | -6.32% (inactive) | –
CCOC(=O)c1sc2nc(CSCC(=O)OCc3ccc(C(=O)OC)o3)[nH]c(=O)c2c1C | 0.388% (inactive) | –
O=C1N[C@H](Cc2c[nH]c3ccccc23)COC(=O)[C@H](Cc2ccc(F)cc2)C/C=C\C[C@H]1CC(=O)N(CCO)Cc1ccccc1 | – | 21.2 µM (active)
COc1ccc(/C=C/NC(=O)c2ccc(OC)cc2)cc1 | 3.93% [at 12.4 µM] (inactive) | –
COC(=O)C/C=C/[C@@H](C)[C@H](NC(=O)OCC(Cl)(Cl)Cl)c1ccccc1 | 3.41% (inactive) | –
C/C(CCN1CCCCc2nc(C)c(C)cc21)=N\O[C@@H](C)c1cn([C@@H]2COC[C@@H]2O)nn1 | 11.9% [at 12.4 µM] (inactive) | –
O=C(CN1CCN(S(=O)(=O)/C=C/c2ccccc2)CC1)NC(=O)NCc1ccco1 | – | 22.4 µM (active)
COc1ccc2c(c1)O[C@@H](c1ccc3c(c1)OCO3)[C@H](OC(=O)NCc1ccco1)C2=O | 2.67% (inactive) | –
CC(C)=CCN1CCC2(CCc3ccccc32)CC1 | -0.233% (inactive) | –
COc1ccc(C2=Nn3c(nnc3-c3ccccc3F)SC2)cc1OC | -5.88% (inactive) | –
CC[C@@]12C=C(/C=C/c3ccccc3)[C@](CC)(C1)[C@H](c1ccccc1)CC2=O | 17.2% (inactive) | –
O=c1c(-c2ccc(F)cc2)nc2cnc(N3CCNCC3)nc2n1Cc1cccs1 | 12.1% (inactive) | –
Cc1ccccc1OCCC(=O)OCC(=O)NC(C)c1ccccc1 (centres undefined) | 0.618% (inactive) | –
CCCCC/C=C/C=C/C=O | 2.61% (inactive) | –
CC(C)(C)OC(=O)C[C@@H]1C/C=C\C[C@@H](CC(=O)N(CCO)Cc2ccccc2)C(=O)N[C@H](Cc2ccccc2)COC1=O | -32.1% (inactive) | –
O=C(CCc1n[nH]c(=O)[nH]c1=O)N/N=C/c1ccc(Br)o1 | -7.77% (inactive) | –
NC(=O)CCN1CCN(S(=O)(=O)/C=C/c2ccccc2)CC1 | -12.8% (inactive) | –
O=C(OCC(COC(=O)c1ccccc1)(COC(=O)c1ccccc1)COC(=O)c1ccccc1)c1ccccc1 | 5.41% (inactive) | –
CN1CCN2c3ccccc3Cc3ccccc3[C@@H]2C1 | – | inactive
CCOC(=O)C1=C(C)N=C2c3ccccc3C(=O)C2C1c1ccc(Br)cc1 (centres undefined) | -2.57% (inactive) | –
Nc1ncnc2c1ncn2C1CC(O)C(CO)O1 (centres undefined) | – | inactive

Structure (SMILES) | activity change, negative = inhibition | Potency
COc1cccc(-c2cc(NCCc3c[nH]c4ccc(OC)cc34)ncn2)c1 | 3.71% (inactive) | –
COC(=O)C1(C)C=CCN1C(=O)c1ccccc1 (centres undefined) | 10.2% (inactive) | –
CC[C@H](C)CCCCC(=O)N[C@@H](CCN)C(=O)N[C@H](C(=O)N[C@@H](CCN)C(=O)N[C@H]1CCNC(=O)[C@@H]([C@H](C)O)NC(=O)[C@H](CCN)NC(=O)[C@H](CCN)NC(=O)[C@H](CC(C)C)NC(=O)[C@@H](CC(C)C)NC(=O)[C@H](CCN)NC1=O)[C@@H](C)O (X1-[Dab]T[Dab][Dab][Dab][dL]L[Dab][Dab][dT]; lactam 4-C) | 9.36% [at 21 µM] (inactive) | –
Cc1cccc2c3c(ccc12)C1=C(C(=O)C3=O)C(C)CO1 (centres undefined) | 9.79% (inactive) | –
Cc1ccc(C(=O)Nc2ccc3c(c2)OCO3)cc1S(=O)(=O)N1CCCCC1 | -8.39% (inactive) | –
O=C(c1cc(C(F)(F)F)cc(C(F)(F)F)c1)N1CCC2(CCCN(c3ccccn3)C2)CC1 | 2.05% (inactive) | –
CC(C)[C@@H](OCc1ccccc1)[C@H](C)/C=N\OC[C@@H](C)[C@H](OCc1ccccc1)C(C)C | -2.11% [at 12.4 µM] (inactive) | –
C=CC(C1=CC(=O)C=CC1=O)c1ccc(O)cc1 (centres undefined) | 0.838% (inactive) | –
Oc1ccc(O)c2c(O)cccc12 | – | 1.78 µM (active)
CNS(=O)(=O)c1cccc(C(=O)OCC(=O)N2c3ccccc3NC(=O)C2(C)C)c1 | – | 15 µM (active)
CCC(C)[C@@H](N)C(=O)O (some centres undefined) | – | inactive
C[C@H]1Cc2c(COc3ccccc3)nc3c(c2CO1)CN(C(=O)Nc1cccc(C#N)c1)CC3 | -2.12% [at 12.4 µM] (inactive) | –
C=C/C1=C/Cc2ccccc2[C@H](C[N+](=O)[O-])C(C(=O)OC)(C(=O)OC)C1 | -2.02% (inactive) | –
CSc1nnc(SCc2nc3sc(C(=O)O)c(C)c3c(=O)[nH]2)s1 | – | 25.1 µM (active)
C=C1CCN(C(CC(C)C)C(=O)N2CCOCC2)S(=O)(=O)c2ccccc21 (centres undefined) | 2.97% (inactive) | –
OCCC(O)CO (centres undefined) | – | inactive
CO/N=C(\C(=O)N[C@@H]1C(=O)N2C(C(=O)O)=C(COC(C)=O)CS[C@H]12)c1csc(N)n1 (stereo in doubt) | – | inactive and 10 µM (active) and 10.6 µM (active)
Cc1sc2nc(CSCC(=O)NC3CCCCC3)[nH]c(=O)c2c1C | -5.32% (inactive) | –
C[C@H]1Cc2c(-c3ccccc3)nc3c(c2CO1)CN(C(=O)C1CC1)CC3 | -1.16% [at 12.4 µM] (inactive) | –
CCCCC/C=C\C/C=C\CCCCCCCCCC(=O)NCC(=O)O | 3.32% (inactive) | –
O=C(c1ccncc1)N1CCC2(CCCN(C(c3ccccc3)c3ccccc3)C2)CC1 | -0.643% (inactive) | –
C=CC1=C2C=C(C3CC3)N(CC(C)C)C=C2C(=O)C(C)(OC(=O)c2ccco2)C1=O (centres undefined) | -5.75% [at 12.4 µM] (inactive) | –
COc1cccc(/C=C2/SC(=S)N(CC(=O)NC3C=CS(=O)(=O)C3)C2=O)c1 (centres undefined) | 37.3% (inactive) | –
Cc1ccc(CNc2ccc(N3CCN(C(=O)OC(C)(C)C)CC3)cc2)cc1 | -2.24% (inactive) | –
